Test results published in PubChem BioAssay.
Potency and affinity values are given separately. Results filed as inconclusive are left out. Calls of active or inactive are those of the source.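 The calls were made as follows, unless noted: active = a dose-response fit showing signal loss, with half-maximal concentration no higher than twice the top tested dose; inconclusive = flat fit between 30% and 70% signal loss, or poor fit; inactive = the rest.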

Tests used:
[1] = fungal growth arrest, C. neoformans – Alamar Blue, cherry-picks, dose response (AID 686998;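 active = falling signal with fitted half-maximal potency no higher than twice the top valid tested dose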)
[2] = C. neoformans lysis by adenylate kinase leakage – AK release luminescence, cherry-picks, dose response (AID 687000;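 active = fitted dose curve reaches 40% lysis signal rise at or below the highest valid concentration tested for that sample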;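 also: luminescent detection of adenylate kinase leaking from lysed yeast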)
[3] = viability loss in HepG2 hepatoma cells – cell-based, cherry-picks, set 2, cytotoxicity control, dose response (AID 687002)
[4] = viability loss in HeLa cells – cell-based, ATP luminescence, cherry-pick samples, cytotoxicity control, dose response (AID 687004;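 active = a fitted half-maximal concentration no higher than twice the top valid tested dose, with signal falling as cells die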)

Measured: outcome

CCCC(=O)Nc1ccc2c(c1)OC[C@@H](C)N(Cc1cncnc1)C[C@@H](C)[C@@H](OC)CN(C)C2=O
inactive: all assays above

CC=Cc1ccc2n(c1=O)C[C@@H]1[C@@H](CO)[C@H](C(=O)N3CCCCC3)N(Cc3ccccc3)[C@H]21 (mixture of isomers)
inactive: all assays above

C[C@@H]1CN([C@H](C)CO)C(=O)Cc2cc(NC(=O)Nc3cccc4ccccc34)ccc2O[C@@H]1CN(C)Cc1ccc(C(=O)O)cc1
inactive: all assays above

CC(C)NC(=O)Nc1ccc2c(c1)C(=O)N([C@@H](C)CO)C[C@@H](C)[C@@H](CN(C)S(=O)(=O)c1ccc(Cl)cc1)OCCCC[C@@H](C)O2
inactive: all assays above

CCS(=O)(=O)NCC[C@H]1CC[C@H](NS(=O)(=O)c2cccc(F)c2)[C@H](CO)O1
inactive: all assays above

COc1ccc(C#Cc2cnc3c(c2)C(=O)N([C@@H](C)CO)C[C@H](C)[C@@H](CN(C)C(=O)CC2CC2)O3)cc1
inactive: all assays above

COc1ccc(-n2ncc3c(SCC(=O)NNC(C)=O)ncnc32)cc1
inactive: all assays above

Cc1nnc(NC(=O)CSc2ncnc3c2cnn3-c2ccccc2C)s1
inactive: all assays above

CNC[C@@H]1Oc2c(NS(=O)(=O)c3cccs3)cccc2C(=O)N([C@@H](C)CO)C[C@H]1C
inactive: all assays above

C[C@H](O)C#Cc1cnc2c(c1)C(=O)N([C@@H](C)CO)C[C@@H](C)[C@@H](CN(C)C(=O)Cc1ccncc1)O2
inactive: all assays above

CC(=O)N(C)C[C@H]1Oc2cc(C#Cc3ccc(F)cc3)ccc2S(=O)(=O)N([C@H](C)CO)C[C@@H]1C
inactive: all assays above

Cc1ccc(NC(=O)C2(C)CCN2C(=O)CCC2CCCC2)cc1C (stereo unspecified)
inactive: all assays above

C[C@@H]1CCCCO[C@H](CN(C)C(=O)c2ccccc2)[C@@H](C)CN([C@@H](C)CO)C(=O)c2cc(NC(=O)c3ccccc3)ccc2O1
inactive: all assays above

O=C(C[C@H]1C[C@@H]2c3cc(NC(=O)c4cccnc4)ccc3O[C@@H]2[C@@H](CO)O1)NCCc1ccccc1
inactive: all assays above

CCCCN1CCCCC1C(=O)Nc1c(C)cccc1C (stereo unspecified)
inactive: all assays above

C[C@H]1CN([C@@H](C)CO)C(=O)Cc2cc(NC(=O)Nc3ccccc3)ccc2O[C@@H]1CN(C)C(=O)Nc1ccc2c(c1)OCO2
inactive: all assays above

COc1ccc(NC(=O)Nc2ccc3c(c2)C(=O)N([C@@H](C)CO)C[C@@H](C)[C@H](CN(C)C(=O)Cc2ccccc2)OCCCC[C@H](C)O3)cc1
inactive: all assays above

CCCN(C)C[C@H]1OCCCC[C@@H](C)Oc2ccc(NC(=O)NC(C)C)cc2C(=O)N([C@@H](C)CO)C[C@H]1C
inactive: all assays above

CCCNC(=O)N(C)C[C@@H]1Oc2ncc(C#CC3CCCCC3)cc2C(=O)N([C@H](C)CO)C[C@@H]1C
inactive: all assays above

CO[C@@H]1CN(C)C(=O)c2ccc(NC(=O)NC(C)C)cc2OC[C@H](C)NC[C@@H]1C
inactive: all assays above

CO[C@@H]1CN(C)C(=O)c2ccc(NC(=O)C3CC3)cc2OC[C@H](C)N(C(=O)c2ccncc2)C[C@H]1C
inactive: all assays above

CCc1ccc(NC(=O)C2NC(=O)CC2c2ccccc2)cc1 (stereo unspecified)
inactive: all assays above

O=C([C@@H]1[C@@H](CO)[C@@H]2Cn3c(cccc3=O)[C@H]1N2Cc1cccc(Cl)c1)N1CCOCC1
inactive: all assays above

COc1ccccc1-c1cnc2c(c1)C(=O)N([C@@H](C)CO)C[C@@H](C)[C@H](CN(C)C(=O)c1cccnc1)O2
inactive: all assays above

CC=Cc1ccc2n(c1=O)C[C@H]1[C@H](CO)[C@@H](C(=O)N3CCOCC3)N(CC3CC3)[C@@H]21 (mixture of isomers)
inactive: all assays above

C=CCNC(=O)CN(c1ccc(F)cc1)S(=O)(=O)c1ccc(OC)cc1
inactive: all assays above

C/C=C/c1ccc([C@@H]2[C@@H](CNC(=O)C3CC3)N(C(=O)CC)[C@H]2CO)cc1
inactive: all assays above

COc1ccc(S(=O)(=O)Nc2ccc3c(c2)C(=O)N([C@H](C)CO)C[C@H](C)[C@H](CN(C)C(=O)Nc2ccccc2)O3)cc1
inactive: all assays above

COC(=O)N(C)C[C@H]1OCc2cn(nn2)CCCC(=O)N([C@@H](C)CO)C[C@@H]1C
inactive: all assays above

COc1ccc(NC(=O)c2noc(C(C)C)c2[N+](=O)[O-])cc1
inactive: all assays above

C[C@@H]1CN([C@H](C)CO)C(=O)c2cc(-c3ccc(F)cc3)cnc2O[C@H]1CN(C)CC1CCCCC1
inactive: all assays above

O=C(NC1CCCC1)N1CCCCN2[C@H](CO)[C@@H](c3ccc(-c4cncnc4)cc3)[C@H]2C1
inactive: all assays above

CO[C@H]1CN(C)C(=O)c2cc(NS(=O)(=O)c3ccc(C)cc3)ccc2OC[C@H](C)N(C)C[C@H]1C
inactive: all assays above

COCC(=O)Nc1ccc2c(c1)OC[C@@H](C)N(C(=O)Cc1cccnc1)C[C@H](C)[C@@H](OC)CN(C)C2=O
inactive: all assays above

Cc1cccc(C)c1NC(=O)CNC(=O)C1CCCC1
inactive: all assays above

CCC(=O)N1[C@@H]2c3cccc(=O)n3C[C@H]1[C@H](CO)[C@H]2C(=O)NCc1ccccc1
inactive: all assays above

C[C@@H]1CN([C@@H](C)CO)C(=O)Cc2cc(NC(=O)Nc3cccc4ccccc34)ccc2O[C@@H]1CN(C)Cc1ccc(C(=O)O)cc1
inactive: all assays above

COc1cc(CNC(C)(C)C)ccc1OCC(=O)NC(C)(C)C
inactive: all assays above

COCC(=O)N1C[C@H](C)[C@H](OC)CN(C)C(=O)c2ccc(NC(=O)NC(C)C)cc2OC[C@@H]1C
inactive: all assays above

CNC(=O)C[C@H]1CC[C@H]2[C@@H](COc3ccc(NC(=O)Nc4ccccc4)cc3C(=O)N2C)O1
inactive: all assays above

C[C@H]1CN([C@@H](C)CO)S(=O)(=O)c2ccc(Br)cc2O[C@@H]1CN(C)S(=O)(=O)c1ccccc1F
inactive: all assays above

CC(=O)NNC(=O)CSc1nnc(-c2ccccc2)c(-c2ccccc2)n1
inactive: all assays above

C[C@H](CO)N1C[C@H](C)[C@@H](CN(C)C(=O)Nc2ccc(F)cc2)Oc2c(NS(=O)(=O)c3ccccc3)cccc2C1=O
inactive: all assays above

C[C@H]1CN([C@@H](C)CO)C(=O)Cc2cc(NS(=O)(=O)c3ccc(F)cc3)ccc2O[C@@H]1CN(C)S(=O)(=O)c1ccc(F)cc1
inactive: all assays above

Cc1noc(C)c1NC(=O)N(C)C[C@H]1Oc2ccc(NS(=O)(=O)c3cn(C)cn3)cc2CC(=O)N([C@H](C)CO)C[C@H]1C
inactive: all assays above

CCC(=O)Nc1ccc2c(c1)C(=O)N(C)C[C@@H](OC)[C@H](C)CN[C@@H](C)CO2
inactive: all assays above

CN1CCc2c(sc(N)c2C(=O)c2ccc(Cl)cc2)C1
inactive: all assays above

C[C@H](CO)N1C[C@H](C)[C@@H](CN(C)Cc2ccncc2)OCCCC[C@H](C)Oc2ccc(NC(=O)NC3CCCCC3)cc2C1=O
inactive: all assays above

C[C@@H]1CN([C@H](C)CO)C(=O)c2cc(-c3ccc(C#N)cc3)cnc2O[C@@H]1CN(C)C(=O)Nc1ccc(F)cc1
inactive: all assays above

C[C@@H]1CN([C@@H](C)CO)C(=O)c2cc(NC(=O)Nc3ccc(F)cc3)ccc2O[C@@H](C)CCCCO[C@H]1CN(C)S(=O)(=O)c1ccccc1
inactive: all assays above

O=C([C@H]1[C@H](CO)[C@H]2Cn3c(cccc3=O)[C@@H]1N2Cc1cccc(Cl)c1)N1CCOCC1
inactive: all assays above

O=C([C@H]1[C@H](CO)[C@H]2Cn3c(cccc3=O)[C@H]2N1CCC(F)(F)F)N1CCCCC1
inactive: all assays above

Cc1noc(C)c1S(=O)(=O)Nc1ccc2c(c1)C(=O)N([C@@H](C)CO)C[C@H](C)[C@@H](CN(C)Cc1ccc3c(c1)OCO3)OCCCC[C@@H](C)O2
inactive: all assays above

CC(C)NC(=O)Nc1ccc2c(c1)CC(=O)N([C@@H](C)CO)C[C@@H](C)[C@@H](CN(C)S(=O)(=O)c1ccc(Cl)cc1)O2
inactive: all assays above

COc1ccccc1CNC(=O)C[C@@H]1C[C@@H]2c3cc(NC(=O)Nc4ccccc4F)ccc3O[C@@H]2[C@H](CO)O1
inactive: all assays above

Cc1cccc(C)c1NC(=O)C1NC(=O)CC1c1ccccc1 (stereo unspecified)
inactive: all assays above

C[C@@H]1CN([C@@H](C)CO)C(=O)c2cccc(NC(=O)C3CC3)c2O[C@@H]1CN(C)C
inactive: all assays above

CCCNC(=O)N1C[C@@H](O)COC[C@H]2O[C@H](CC(=O)N3CCN(C)CC3)CC[C@@H]21
inactive: all assays above

Cc1ccc(S(=O)(=O)N[C@H]2CC[C@H](CCNC(=O)C3CCCC3)O[C@@H]2CO)cc1
inactive: all assays above

CO[C@H]1CN(C)C(=O)c2cc(NC(=O)c3ccc4c(c3)OCO4)ccc2OC[C@@H](C)N(CC2CC2)C[C@H]1C
inactive: all assays above

CO[C@H]1CC[C@H]2CCOc3c(C#N)cccc3C(=O)N(C)C[C@@H](C)C(=O)N(C)C[C@H]1O2
inactive: all assays above

Cc1ccc(S(=O)(=O)N[C@@H]2CCCN(Cc3cccc(OCCO)c3)C2)cc1
inactive: all assays above

Cc1cc(C(=O)Nc2ccc3c(c2)C(=O)N(C)[C@@H]2CC[C@@H](CC(=O)N[C@@H](C)c4ccccc4)O[C@@H]2CO3)no1
inactive: all assays above

COCCNC(=O)C[C@@H]1CC[C@@H]2[C@H](COC[C@@H](O)CN2S(=O)(=O)c2ccccc2C)O1
inactive: all assays above

CC(C)NC(=O)Nc1ccc2c(c1)CC(=O)N([C@@H](C)CO)C[C@H](C)[C@H](CN(C)Cc1ccc3c(c1)OCO3)O2
inactive: all assays above

CC(C)NC(=O)N(C)C[C@@H]1OCCCC[C@@H](C)Oc2ccc(NC(=O)c3ccccc3)cc2C(=O)N([C@H](C)CO)C[C@@H]1C
inactive: all assays above

COCCNC(=O)C[C@@H]1C[C@@H]2c3cc(NC(=O)C4CCOCC4)ccc3O[C@@H]2[C@@H](CO)O1
inactive: all assays above

O=C(O)C[C@@H]1CC[C@@H]2[C@H](COC[C@H](O)CN2S(=O)(=O)c2ccc(F)cc2)O1
inactive: all assays above

COc1ccc(-c2cnc3c(c2)C(=O)N([C@@H](C)CO)C[C@H](C)[C@@H](CN(C)S(C)(=O)=O)O3)cc1
inactive: all assays above
